target: Torsin-1A (Homo sapiens) (UniProt O14656); assay: torsin A binders from cell lysate, primary screen, small-molecule microarray, wild-type, 635/667 nm (AID 1149); conditions: COS7 hTOR1A-WT lysate, 635 nm fluorescence, higher = more signal
Sequence (O14656 whole entry, looked up): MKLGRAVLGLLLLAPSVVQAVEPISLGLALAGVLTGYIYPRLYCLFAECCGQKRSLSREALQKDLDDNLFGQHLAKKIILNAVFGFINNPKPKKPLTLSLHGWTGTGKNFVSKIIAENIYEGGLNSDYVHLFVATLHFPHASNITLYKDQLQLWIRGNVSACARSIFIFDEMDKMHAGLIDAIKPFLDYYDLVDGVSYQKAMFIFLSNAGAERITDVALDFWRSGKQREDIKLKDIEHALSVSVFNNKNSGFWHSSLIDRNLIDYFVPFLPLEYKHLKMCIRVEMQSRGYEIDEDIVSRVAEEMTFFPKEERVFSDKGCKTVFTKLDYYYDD

Row | SMILES | composite z-score
1 | C=C(COC)/C(=C/C[C@@H](OC(C)=O)c1cccc(OCCO)c1)c1cc(C(=O)OC)ccc1OC | 0.284
2 | CC(C)(C)OC(=O)CC[C@]1(C(=O)NCCN2CCOCC2)N=C(c2ccc(OCCCO)cc2)O[C@H]1c1ccccc1CN=[N+]=[N-] | 0.474
3 | CC(=O)NCCCC[C@@H]1NC(=O)[C@@H]2C[C@H](C(=O)NCCCCCCN(C)C)[C@H](c3ccc(O)cc3)N2C1=O | 1.49
4 | Cc1ccc(S[C@]2(C(=O)O)CC(=O)N(Cc3ccccc3)[C@@H]2c2ccc(CO)cc2)cc1 | 0.0253
5 | O=C1c2ccccc2[C@](Cc2ccccc2I)(C(=O)NCC(F)(F)F)[C@H](c2ccc(CO)cc2)N1Cc1ccccc1C(F)(F)F | 0.305
6 | O=C1OCCC=C[C@H]2OC34C=CCN(Cc5ccccc5)C(=O)[C@H]3N(CCO)C(=O)[C@@H]4C12 (stereo partly specified) | -0.42
7 | C=CCNC(=O)[C@H]1[C@@H]2C(=O)O[C@@H](c3ccccc3)[C@@H](c3ccccc3)N2[C@@H](c2ccccc2OCCO)[C@]12C(=O)N(C(=O)OCCOC)c1ccc(C#CCC(C(=O)OC)C(=O)OC)cc12 | 0.825
8 | COc1ccc([Si](C)(C)[C@H]2[C@H](CC(=O)N3Cc4ccccc4C[C@H]3CO)O[C@@]3(C(=O)N(Cc4cccc(N5CCOC5=O)c4)c4ccccc43)[C@@H]2C)cc1 | 0.287
9 | CC(C)N1CC=CC23O[C@@H]4/C=C\CCCOC(=O)C4[C@H]2C(=O)N(CCO)[C@@H]3C1=O (stereo partly specified) | -0.373
10 | CC(C)CN1C(=O)[C@@]2(Cc3ccccc31)c1ccccc1C(=O)N(C1CCCCC1)[C@H]2c1ccc(CO)cc1 | -0.475
11 | COc1cccc([C@@H]2[C@@H](C)CC[C@H]3C(=O)N4[C@H](c5cccc(OC)c5)[C@@H](C)CC[C@H]4C(=O)N23)c1 | 0.504
12 | CO[C@H]1COC(=O)[C@H](Cc2ccccc2)NC(=O)CC=C[C@@H](C)[C@H](OC)COC(=O)CC=C[C@@H]1C | 0.109
13 | CO[C@H]1COC(=O)[C@@H](OCc2ccccc2)C=C[C@H](C)[C@@H](OC)COC(=O)[C@H](OCc2ccccc2)C=C[C@@H]1C | 0.593
14 | O=C1O[C@@H](c2ccccc2)[C@@H](c2ccccc2)N2[C@@H](c3ccc(O)cc3)[C@]3(C(=O)Nc4ccccc43)[C@@H](C(=O)N3CCN(c4ncccn4)CC3)[C@H]12 | 0.828
15 | O=C1O[C@@H](c2ccccc2)[C@@H](c2ccccc2)N2[C@@H](c3ccc(O)cc3)[C@]3(C(=O)Nc4ccc(C#CC5(O)CCCCCC5)cc43)[C@@H](C(=O)Nc3nc4ccccc4s3)[C@H]12 | 0.752
16 | C=CC[C@]1(C(N)=O)N=C(c2ccc(OCCCO)cc2)O[C@H]1c1ccccc1CN=[N+]=[N-] | 1.69
17 | COCCOC(=O)N1C(=O)[C@@]2(c3cc(C#CCCO)ccc31)[C@H](C(=O)N1CCCCCCC1)[C@H]1C(=O)O[C@H](c3ccccc3)[C@H](c3ccccc3)N1[C@@H]2c1ccc(O)cc1 | 0.678
18 | C=CCOC(=O)[C@@H]1[C@H]2C(=O)O[C@H](c3ccccc3)[C@H](c3ccccc3)N2[C@H](c2ccc(OCCOC(=O)[C@H]3C[C@H]4C(=O)N5CCC[C@H]5C(=O)N4[C@H]3c3ccc(O)cc3)cc2)[C@@]12C(=O)Nc1ccccc12 | 0.885

Row | SMILES | composite z-score
19 | CO[C@H]1COC(=O)CC=C[C@@H](C)COC(=O)[C@@H](C)NC(=O)CC=C[C@@H]1C | 2.49
20 | C=CCN1C(=O)[C@@]2(O[C@@H](CCn3cc([C@H](O)c4ccccc4)nn3)[C@H]([Si](C)(C)c3ccc(OC)cc3)[C@H]2C)c2cc(N3CCOC3=O)ccc21 | 0.0712
21 | CCCC/C=C/[C@H]([C@@H](O)Cc1ccccc1)N(CC#Cc1ccccc1)Cc1ccccc1Br | -0.335
22 | CCOC(=O)[C@H]1C/C=C/C[C@H](C(=O)OCC)C(=O)O[C@H]2[C@@H](OC)O[C@H](CO)[C@@H](OC(=O)Nc3ccc(Br)cc3)[C@@H]2OC1=O | 0.164
23 | COC(=O)c1c(CC[C@@H](CO)NC(=O)N[C@H](Cn2cc(-c3cncn3C)nn2)C(C)C)oc(C(C)=O)c1C(=O)OC | 0.422
24 | COc1ccc([Si](C)(C)[C@H]2[C@H](CCO)O[C@@]3(C(=O)N(Cc4ccc(N5CCCCC5=O)cc4)c4ccccc43)[C@@H]2C)cc1 | 0.446
25 | O=C1c2ccccc2[C@](Cc2ccccc2I)(C(=O)O)[C@H](c2ccc(CO)cc2)N1C1CCCCC1 | 0.0702
26 | CCCNC(=O)[C@@]1(Sc2ccc(C)cc2)CC(=O)N(Cc2ccccc2Cl)[C@@H]1c1ccc(CO)cc1 | 0.369
27 | O=C(NCC(O)CO)[C@]1(Cc2ccccc2)N=C(c2ccc(OCCCO)cc2)O[C@@H]1c1ccccc1 (stereo partly specified) | 0.379
28 | O=C(CS)NCCCCCNC(=O)[C@H]1C[C@H]2C(=O)N3CCC[C@H]3C(=O)N2[C@H]1c1ccc(O)cc1 | -0.159
29 | COc1cccc([C@H]2N[C@H](C(=O)O)CC[C@@H]2C)c1 | 0.386
30 | CC(C)[Si]1(C(C)C)O[C@@H](c2ccccc2)c2cc(C3CC3)nc(-c3ccc(Oc4ccccc4)cc3)c21 | -0.617
31 | CC(=O)Nc1ccc([C@H]2[C@H](C)CC[C@H]3C(=O)N4[C@@H](CC[C@@H](C)[C@@H]4c4ccc(NC(C)=O)cc4)C(=O)N32)cc1 | 1.17
32 | COc1cc2c(cc1OC)CN(C(=O)[C@@H]1[C@H]3C(=O)O[C@H](c4ccccc4)[C@H](c4ccccc4)N3[C@H](c3ccccc3OCCO)[C@@]13C(=O)Nc1ccccc13)CC2 | 0.497
33 | [N-]=[N+]=NCc1ccccc1C[C@@]1(C(=O)N2CCOCC2)N=C(c2ccc(OCCCO)cc2)O[C@@H]1c1ccccc1N=[N+]=[N-] | 0.783
34 | C=CC[C@]1(C(=O)OC)N=C(c2ccc(OCCCO)cc2)O[C@H]1c1ccccc1CN=[N+]=[N-] | 0.101
35 | CO[C@]12C=C(Br)[C@@H](C[C@@H]1c1ccccc1)[C@@]1(CO1)C2=O | 0.271
36 | C[C@]1(C(=O)NCc2ccccc2)c2ccccc2C(=O)N(Cc2cc(C(F)(F)F)cc(C(F)(F)F)c2)[C@H]1c1ccc(CO)cc1 | 0.462
